Screens: PubChem, National Center for Advancing Translational Sciences (NCATS)
A selection: hits, their analogues and other compounds. The true share with any hit is near 8%.
Coupling enz = qHTS Assay for Inhibitors of Fructose-1,6-bisphosphate Aldolase from Giardia Lamblia: Coupling assay counterscreen | coupling enzyme system counterscreen, AmpLite Red fluorescence | activity change, negative = inhibition, % at 58.2 µM, hits read low | actives 0.67% (n = 290,000) | AID 2472, 2010; in the data active = activity change below about -30%
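Counterscreen of the coupled detection system alone, without aldolase: glyceraldehyde-3-phosphate coupling enzymes plus AmpLite Red readout. Compounds at 57.5 uM final, 10 min RT preincubation, 20 min RT reaction, fluorescence 525/598 nm.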
VP16 counter = VP16 counterscreen qHTS for inhibitors of ROR gamma transcriptional activity; Drosophila S2 Gal4-VP16 UAS-luciferase, luminescence, 20 h; Potency, µM (doses to about 53.6 µM), for the others: top-dose activity, negative = inhibition, actives largely listed as inhibitors; actives 3.5% (n = 310,000); AID 2546, 2010;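 note: Gal4-VP16 expression switched on by copper sulfate through the metallothionein promoter; potency is the fitted concentration of half-maximal effect; nearly all actives have a fitted effect of over 50% in size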
RORg inh = qHTS for inhibitors of ROR gamma transcriptional activity; Nuclear receptor ROR-gamma (Mus musculus), P51450; Drosophila S2 Gal4-RORgamma UAS-luciferase reporter, 20 h; Potency, µM (top dose mostly 53.6 µM), without a hit: at the highest dose activity change, negative = inhibition, hits mostly inhibitors; actives 5.4% (n = 310,000); AID 2551, 2010; note: potency is the fitted concentration of half-maximal effect; nearly all actives have a fitted effect of over 60% in size
Target sequence (P51450 whole entry, looked up, the tested form may be a part): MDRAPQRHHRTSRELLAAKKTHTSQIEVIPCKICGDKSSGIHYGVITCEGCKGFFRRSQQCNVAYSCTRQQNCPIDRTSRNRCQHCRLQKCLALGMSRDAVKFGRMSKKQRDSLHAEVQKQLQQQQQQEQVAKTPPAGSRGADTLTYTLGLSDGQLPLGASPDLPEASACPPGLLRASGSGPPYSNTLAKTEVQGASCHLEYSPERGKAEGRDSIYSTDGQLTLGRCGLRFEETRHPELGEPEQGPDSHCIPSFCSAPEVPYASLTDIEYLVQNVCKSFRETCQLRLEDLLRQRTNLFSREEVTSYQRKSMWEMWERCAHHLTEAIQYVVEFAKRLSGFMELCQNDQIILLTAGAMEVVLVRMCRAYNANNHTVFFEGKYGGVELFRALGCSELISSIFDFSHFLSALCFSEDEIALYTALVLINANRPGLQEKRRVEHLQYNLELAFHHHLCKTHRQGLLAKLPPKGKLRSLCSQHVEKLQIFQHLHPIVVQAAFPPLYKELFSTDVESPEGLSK
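Luminescence from a UAS-regulated Photinus luciferase reporter in stably transfected Drosophila Schneider cells is measured; decreased signal marks ROR gamma inhibition. Fusion expression is induced by 700 uM copper sulfate for 20 hr.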
TSHR antagonist = Antagonists of the Thyroid Stimulating Hormone Receptor: HTS campaign; Thyrotropin receptor (Homo sapiens), P16473; TSHR-expressing cells, TSH-stimulated cAMP HTRF, 2 h; stronger effect = lower value; activity change, negative = inhibition, % at 11.5 µM; actives 0.2% (n = 330,000); AID 504810, 2011;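 active = activity change below a set negative limit, meaning inhibition stronger than a set level, cut at about -70% in these data; inconclusive = activity change between two set negative limits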
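TSHR-expressing cells were treated with compounds, then stimulated with TSH at EC80 (4nM final) for 2 hours at 37 deg C. Cellular cAMP was measured by HTRF competition between lysate cAMP and cAMP-d2 for a cryptate-labelled anti-cAMP antibody.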
ELG1 repair inh = qHTS screen for small molecules that inhibit ELG1-dependent DNA repair in human embryonic kidney (HEK293T) cells expressing luciferase-tagged ELG1; HEK293T ELG1-luciferase reporter, luminescence, 16 h; DNA damage induced by 5-fluorouridine; Potency, µM (highest dose often 46.1 µM), for the others: at the top dose activity change, negative = inhibition, most hits filed as inhibitors; actives 2.3% (n = 330,000); note: potency is the fitted concentration of half-maximal effect; nearly all actives have a fitted effect of over 55% in size
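Reporter activity after DNA damage by 5-fluorouridine is monitored. Compound-treated cells incubate 16 hr at 37 °C, then ONE-Glo is added for 30 min before luminescence reading.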
Starred values were filed as active, the others as inactive; ? = inconclusive; · = no result given; [ ] = another dose, or the depositor's remark. Unless noted, calls come from the whole dose curve; as a rule, active = well fitted curve in the direction sought with a large enough effect; inconclusive = small, poorly fitted or top-dose-only effect, or another doubt; inactive = no such curve, though single readings can be large; an effect the other way counts as inactive or inconclusive. % is set by controls: 0 for no effect and ±100 for the full control effect.

SMILES	Coupling enz	VP16 counter	RORg inh	TSHR antagonist	ELG1 repair inh
CC(=O)c1cccc(NC(=S)N2CCc3ccccc32)c1	-2	?	?	-36	?
Cc1nc2ccc(C(=O)N/N=C/c3cc([N+](=O)[O-])ccc3O)cc2[nH]1	1	-11%	-8%	9	-6%
COc1cc(SC)ccc1C(=O)Nc1ccc(Cl)cn1	-5	8.9µM*	7.9µM*	-17	?
CS(=O)(=O)c1ccc(C(=O)NCCN2C(=O)S/C(=C\c3cccnc3)C2=O)cc1[N+](=O)[O-]	-1	?	5.6µM*	-5	?
S=c1[nH]nc(-c2cc(-c3ccccc3)n[nH]2)n1/N=C/C=C/c1ccco1	-3	-11%	?	-14	3%
C#CCNc1cc(-c2ccccc2)nc2ncnn12	2	-1%	0%	-12	6%
O=C(OC1CCOC1=O)C1CCN(S(=O)(=O)c2ccccc2)CC1 (stereo unspecified)	·	·	·	11	?
O=C(COc1ccccc1Br)Nc1ccc2c(c1)OCCCO2	-2	-11%	18µM*	8	?
Cc1ccc(N2C(=O)C(Cl)=C(N3CCOCC3)C2=O)c(C)c1	0	3%	-37%	15	-8%
COC(=O)C1=C(C)NC(=S)N(C(C)=O)C1c1ccccc1 (stereo unspecified)	1	?	?	9	?
CC1=NN(C(=O)c2ccc(Cn3nc(C)c([N+](=O)[O-])c3C)cc2)C(O)(C(F)(F)F)C1 (stereo unspecified)	1	11µM*	11µM*	-8	-16%
COC(=O)/C(=C1/OC(=O)C(c2ccccc2)=C1O)c1ccccc1	14	1%	19%	·	·
O=C(Nc1ccc(-n2cnnn2)cc1)c1cccc(S(=O)(=O)N2CCCC2)c1	·	·	·	-7	-23%
COc1ccc(C(=O)NC(=S)Nc2ccc(CN3CCOCC3)cc2)cc1	1	?	11µM*	-3	-20%
COc1c(C)cc(C(=O)C2CCCN(Cc3ccc(Oc4ncccn4)cc3)C2)cc1C (stereo unspecified)	1	4%	17%	-9	18µM*
O=C(c1ccc(Cl)cc1)[C@@H]1[C@@H]2C(=O)N(c3ccc(Cl)cc3)C(=O)[C@@H]2C2c3ccccc3C=NN21 (stereo partly specified)	-5	-4%	-4%	-10	0%
S=C1NCN(Cc2ccco2)CN1c1cccc2ccccc12	1	?	5µM*	-2	-21%
N#C/C(=C/c1ccc(Sc2nc3ccccc3[nH]2)o1)c1cccc(F)c1	-6	?	?	?	18µM*
COCCCNC(=O)c1c(N)n(-c2ccc3c(c2)OCO3)c2nc3ccccc3nc12	-47*	?	3%	6	-24%
Cc1cc(=O)[nH]c(N/N=C/c2c[nH]c3ccccc23)n1	-11	-5%	39%	0	?
Cn1c(=O)c2c3c(sc2n2c(SCC(N)=O)nnc12)CC(C(C)(C)C)CC3 (stereo unspecified)	-2	-11%	-29%	-11	23µM*
CCc1cccc(CC)c1-n1c(-c2cccnc2)n[nH]c1=S	-2	16µM*	3.5µM*	-5	0%
COc1ccc(-n2c(N)c(C(=O)NCC3CCCO3)c3nc4ccccc4nc32)c(OC)c1 (stereo unspecified)	-30*	-12%	27%	7	-20%
Cc1ccc(O)c(C(=O)c2cnn(C(=O)COc3ccc(Cl)cc3)c2)c1	2	?	?	3	16µM*
C=CC[C@@H]1C=C[C@@H](O/N=C2/C[C@@H](O)[C@@H](O)[C@@H]3[C@@H]4C(=O)N(CC)C(=O)[C@H]4CC[C@@H]23)[C@@H](CO)O1	0	-4%[10 µM]	-18%[10 µM]	·	·
SMILES	Coupling enz	VP16 counter	RORg inh	TSHR antagonist	ELG1 repair inh
COCCCNc1nc(-c2ccncc2)nc2ccccc12	0	-2%	-24%	8	18µM*
O=C(NC1CSCC1OC(=O)c1ccccc1)c1ccccc1 (stereo unspecified)	0	-5%	4%	2	14%
O=C(Nc1cc(Cl)ccc1N1CCOCC1)C1=COCCO1	·	·	·	6	-4%
COC(=O)C1=C(C(=O)OC)[C@@H]2N(C)c3ccccc3[C@@]23C[C@@H](C(=O)OC)N(S(=O)(=O)c2c(C)noc2C)C3=N1	0	·	·	·	·
CNC(=S)Nc1ccccc1-c1ccccc1	-1	?	11µM*	-2	-4%
C=CCn1c(SCC(=O)NC2CCCC2)nnc1-c1ccccn1	·	-4%	5.6µM*	8	4%
OC1(c2nc3ccccc3[nH]2)CCCCC1	·	·	·	10	8%
Cc1cc(C)c(OCC(=O)Nc2nc(-c3ccccn3)cs2)c(C)c1	-7	?	2.8µM*	-5	?
O=C(N/N=C/c1ccc(Sc2ccccn2)o1)c1cccc([N+](=O)[O-])c1	-16	11µM*	4µM*	-8	-23%
COc1ccc(NC(=S)NCc2ccc3c(c2)OCO3)cc1	-1	?	13µM*	8	-11%
COC(=O)[C@]1(Cc2ccccc2)N[C@H](CN(C)C(=O)Nc2ccc(OC)cc2)[C@@H]2C(=O)N(Cc3ccccc3)C(=O)[C@@H]21	·	·	·	2	-8%
COC(=O)[C@@H]1CC[C@H](C)[C@@H](c2ccc(C)cc2)N1C(=O)c1ccc(/C=N\O[C@@H](C)c2cc(-c3c(C)cc(C)cc3C)no2)cc1	-2	9%[10 µM]	17%[10 µM]	·	·
FC(F)(F)c1cc(Oc2ccccc2)nc(-c2ccccn2)n1	-1	-14%	?	-22	2%
O=C(NC(=S)NNC(=O)c1cnccn1)c1ccc(F)cc1	-1	-6%	-35%	2	5.2µM*
CCCCc1nc2cc(C(=O)NCc3cn(C)nc3C)ccc2o1	·	0.063µM*	1µM*	-19	-10%
Cn1c(/C(C#N)=C(\O)c2ccc(S(=O)(=O)N3CCCCC3)cc2)nc2ccccc21	-1	10µM*	4.5µM*	4	?
CCC(=O)c1ccc2c(c1)N(CCCN1CCN(CCO)CC1)c1ccccc1S2	·	-28%	?	·	·
